Results taken from PubChem BioAssay (NCATS).
Several values for one entry are separate records, joined by “and”; a condition that tells them apart may be missing. Equal entries are not always repeated. Inconclusive results are not listed. Activity calls are given as the source filed them. Unless noted, the call rests on the fitted dose curve; in most records, active means well fitted curve in the direction sought with a large enough effect; inconclusive means small, poorly fitted or top-dose-only effect, or another doubt; inactive means no such curve, though single readings can be large; an effect the other way counts as inactive or inconclusive.

Key:
[1] = Cell Viability - LYMP2-018 (AID 985);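 further: compound exposure lasted 24 hr at 37 °C; nearly all actives have a fitted effect of over 50% in size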; further: potency means the concentration at half of the fitted maximal effect
How it was run: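 Human lymphoblastoid cells (2500/well) were pre-incubated 5 hr at 37 C, then exposed to compounds for 24 hr at 37 C in complete medium. Viability was read as intracellular ATP by CellTiter-Glo luminescence; AC50 values came from Hill-equation fits.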

[2] = Cell Viability - LYMP2-020 (AID 986); further: nearly all actives have a fitted effect of over 55% in size; further: potency means the concentration at half of the fitted maximal effect
How it was run: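 Human lymphoblastoid cells, 2500/well, were pre-incubated 5 hr at 37 C, then exposed to compounds for 24 hr at 37 C in complete medium. Intracellular ATP was read by CellTiter-Glo luminescence, and AC50 was derived by Hill fitting of concentration-response data.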

[3] = Cell Viability - LYMP2-024 (AID 988); further: nearly all actives have a fitted effect of over 60% in size; further: potency means the concentration at half of the fitted maximal effect
How it was run: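 Human lymphoblastoid cells (2500/well) in complete medium were preincubated 5 hr at 37 C, then exposed to compounds for 24 hr at 37 C. Intracellular ATP was read by CellTiter-Glo luminescence; AC50 from Hill-equation fits of concentration-response data.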

[4] = Cell Viability - LYMP1-002 - Assay at 40 hr (AID 994); further: nearly all actives have a fitted effect of over 60% in size; further: potency means the concentration at half of the fitted maximal effect
How it was run: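 Human lymphoblastoid cells, 2500/well in complete medium, were preincubated 5 hr at 37 C, then exposed to compounds for 40 hr at 37 C. Intracellular ATP was read by CellTiter-Glo luminescence after 30 min at room temperature; AC50 from Hill-equation fits.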

[5] = qHTS Assay for Lipid Storage Modulators (AID 1519; calls by dose curve; on activity change, negative = inhibition: on the % scale 0 is the no-effect control and ±100 the full control effect); conditions: Drosophila S3 cells, BODIPY lipid droplet/cell ratio, laser cytometry, cells loaded with oleic acid
How it was run: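 Cells seeded at 5,000 per well were treated with compounds over a concentration series and loaded with oleic acid (400 uM, as added). Lipid droplet fluorescence (488 nm excitation, 500-530 nm channel) was read by laser-scanning cytometry and normalized to 20 uM Triacsin C.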

[6] = Cell Viability - LYMP2-002 (AID 977);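 further: compound exposure lasted 24 h at 37 °C; plate controls were DMSO only for no effect and 92 µM tetraoctylammonium bromide for full effect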
How it was run: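 Human lymphoblastoid LYMP2-002 cells, 2500 per well, exposed to compounds for 24 h at 37 C in complete medium; viability read as intracellular ATP by CellTiter-Glo luminescence, AC50 from Hill fits.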

[7] = Cell Viability - LYMP2-006 (AID 978); further: on the % scale 0 is the no-effect control and ±100 the full control effect; nearly all actives have a fitted effect of over 60% in size
How it was run: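 Concentration-dependent loss of intracellular ATP in a human lymphoblastoid line after 24 hr treatment at 37 C was measured by CellTiter-Glo luminescence, with AC50 values obtained from standard Hill-equation modelling.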

[8] = Cell Viability - LYMP2-007 (AID 979);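 further: cells exposed to compound for 24 h before reading; 0% = DMSO only and the negative end = 92 µM tetraoctylammonium bromide; nearly all actives have a fitted effect of over 60% in size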
How it was run: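 Human lymphoblastoid cells (2500/well) were plated in complete medium, incubated 5 hr at 37 C, then exposed to compounds for 24 hr at 37 C. Intracellular ATP was read by CellTiter-Glo luminescence after 30 min at room temperature; AC50 from Hill fits.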

[9] = Cell Viability - LYMP2-008 (AID 980)
How it was run: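 Human lymphoblastoid cells (2500/well) were plated, held 5 hr at 37 C, then exposed to compounds for 24 hr at 37 C in complete medium. Intracellular ATP was read by CellTiter-Glo luminescence; AC50 from Hill-fitted concentration-response.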

[10] = Cell Viability - LYMP2-010 (AID 981); further: on the % scale 0 is the no-effect control and ±100 the full control effect; nearly all actives have a fitted effect of over 55% in size
How it was run: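 Human lymphoblastoid LYMP2-010 cells (2500/well) were preincubated 5 hr at 37 C, then exposed to compounds for 24 hr at 37 C in complete medium. Intracellular ATP was measured by CellTiter-Glo luminescence after 30 min at room temperature; AC50 from Hill-fitted concentration-response.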

[11] = Cell Viability - LYMP2-012 (AID 982);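 further: cellular ATP by luciferase luminescence where a drop means cytotoxicity; cells exposed to compound for one day before reading; 0% = DMSO only and full loss = 92 µM tetraoctylammonium bromide; nearly all actives have a fitted effect of over 55% in size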
[12] = Cell Viability - LYMP2-014 (AID 983);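 further: plate controls were DMSO only for no effect and 92 µM tetraoctylammonium bromide for full effect; nearly all actives have a fitted effect of over 50% in size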
How it was run: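 Human lymphoblastoid cells (2500/well) were pre-incubated 5 hr at 37 C, then exposed to compounds in complete medium for 24 hr at 37 C. Intracellular ATP was read by CellTiter-Glo luminescence after 30 min at room temperature; AC50 from Hill fits.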

[13] = Cell Viability - LYMP2-016 (AID 984); further: on the % scale 0 is the no-effect control and ±100 the full control effect; nearly all actives have a fitted effect of over 55% in size
How it was run: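 Acute toxicity in a Coriell human lymphoblastoid line is scored as loss of intracellular ATP over 24 h of treatment in complete medium. CellTiter-Glo signal is fitted across concentrations with the Hill equation to give AC50.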

[14] = Cell Viability - LYMP2-022 (AID 987)
How it was run: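 Human lymphoblastoid cells, 2500/well, preincubated 5 hr at 37 C, then exposed to compounds over a concentration range for 24 hr at 37 C in complete medium. Viability read as intracellular ATP by CellTiter-Glo luminescence after 30 min at room temperature; AC50 from Hill fits.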

[15] = Cell Viability - LYMP2-026 (AID 989); further: on the % scale 0 is the no-effect control and ±100 the full control effect; nearly all actives have a fitted effect of over 50% in size
How it was run: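 Human lymphoblastoid cells (2500/well) in complete medium were preincubated 5 hr at 37 C, then exposed to compounds for 24 hr at 37 C. Cellular ATP was read by CellTiter-Glo luminescence; AC50 from Hill-equation fits of concentration-response data.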

[16] = Cell Viability - LYMP1-002 - Assay at 24 hr (AID 993); further: on the % scale 0 is the no-effect control and ±100 the full control effect
How it was run: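 Human lymphoblastoid LYMP1-002 cells, 2500/well in complete medium, were treated with compounds for 24 h at 37 C; intracellular ATP was read by CellTiter-Glo luminescence. AC50 values came from Hill-equation fits of qHTS concentration-response data.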

[17] = target: Alpha-galactosidase A (Homo sapiens) (UniProt P06280); assay: Counterscreen for Glucocerebrosidase Inhibitors: qHTS Assay for Human alpha-Galactosidase at pH 4.5 (AID 992); further: 0% is about no effect
Sequence of Alpha-galactosidase A (Homo sapiens) (P06280 whole entry, looked up): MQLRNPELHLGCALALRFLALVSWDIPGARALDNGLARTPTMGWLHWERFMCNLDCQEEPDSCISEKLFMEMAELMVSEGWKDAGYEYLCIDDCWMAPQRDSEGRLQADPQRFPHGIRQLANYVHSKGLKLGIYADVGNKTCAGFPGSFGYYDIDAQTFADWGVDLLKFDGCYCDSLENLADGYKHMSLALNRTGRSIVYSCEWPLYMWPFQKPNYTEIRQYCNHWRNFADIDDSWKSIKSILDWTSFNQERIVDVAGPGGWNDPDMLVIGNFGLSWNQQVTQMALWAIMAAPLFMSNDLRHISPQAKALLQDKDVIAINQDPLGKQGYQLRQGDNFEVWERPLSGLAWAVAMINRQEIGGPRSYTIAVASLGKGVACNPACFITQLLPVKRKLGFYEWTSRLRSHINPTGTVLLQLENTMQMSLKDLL
How it was run: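 Quantitative HTS: compounds tested from 0.7 nM up to 77 uM against 2 nM enzyme with 80 uM 4-MU alpha-D-galactopyranoside. The 20 min room-temperature reaction is stopped with 1M NaOH/1M glycine, pH 10.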

[18] = target: alpha-glucosidase (Oryza sativa, rice) (UniProt Q653V4); assay: Counterscreen for Glucocerebrosidase Inhibitors: qHTS Assay for Rice alpha-Glucosidase at pH 5.0 (AID 997);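 further: 0% = full activity with enzyme and -100% = basal without enzyme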
How it was run: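 Rice alpha-glucosidase (4 nM final) with 400 uM 4-methylumbelliferyl-alpha-D-glucopyranoside in citrate buffer pH 5.0, 20 min at room temperature, stopped at pH 10; fluorescence 365/440 nm, compounds 0.7 nM–77 uM, AC50 from Hill fits.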

[19] = target: DNA repair nuclease/redox regulator APEX1 (Homo sapiens) (UniProt P27695); assay: qHTS Validation Assay for Inhibitors of the Human Apurinic/apyrimidinic Endonuclease 1 (APE1) (AID 1705;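 further: TAMRA fluorescence gain over two minutes as APE1 cuts a quenched THF abasic duplex; on the % scale 0 is the no-effect control and ±100 the full control effect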)
Sequence of DNA repair nuclease/redox regulator APEX1 (Homo sapiens) (P27695 whole entry, looked up): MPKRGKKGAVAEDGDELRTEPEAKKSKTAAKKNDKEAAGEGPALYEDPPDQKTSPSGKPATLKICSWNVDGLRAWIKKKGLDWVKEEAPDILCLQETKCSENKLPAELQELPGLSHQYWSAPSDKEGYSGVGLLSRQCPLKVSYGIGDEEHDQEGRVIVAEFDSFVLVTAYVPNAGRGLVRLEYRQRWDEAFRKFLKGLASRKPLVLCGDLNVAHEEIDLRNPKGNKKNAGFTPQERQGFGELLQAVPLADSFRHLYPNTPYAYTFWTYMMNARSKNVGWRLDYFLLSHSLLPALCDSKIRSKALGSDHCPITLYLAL
How it was run: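 Endonuclease activity of human APE1 is followed as dequenching when the enzyme incises a tetrahydrofuran abasic site in a short duplex labelled 5'-TAMRA/3'-BHQ-2 (50 nM final), after 15 min enzyme–compound preincubation at room temperature.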

[20] = Counterscreen for APE1 Inhibitors: Fluorescent Dye Displacement Validation Assay (AID 1707);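 further: plate controls were ThO with dsDNA and no compound for no effect and ThO without dsDNA for full effect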
How it was run: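 Compounds are scored by their ability to displace Thiazole Orange (250 nM) from a 50 nM TAMRA-tagged duplex bearing a tetrahydrofuran abasic site. Buffer is 50 mM Tris-HCl pH7.5, 50mM NaCl, 2 mM MgCl2, 0.01% Tween-20.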

[21] = measured here: cell count channel max response
[22] = measured here: lipid channel max response

**Q.** For `Oc1c(Cl)cc(Cl)c(Cl)c1Cc1c(O)c(Cl)cc(Cl)c1Cl`, which Potency [1] is on record?
**A.** Its Potency is 25.1 µM (active).

**Q.** What about the Potency [2] of the same compound?
**A.** Its Potency is 15.8 µM (active).

**Q.** And the Potency [3]?
**A.** The Potency was 39.8 µM (active).

**Q.** And the Potency [4]?
**A.** The Potency was 31.6 µM (active).

**Q.** What about the activity change, negative = inhibition ([5]; at 57.5 µM (top of the series)) of the same compound?
**A.** Its activity change, negative = inhibition is 7.05% (inactive).

**Q.** And the max response [5, 21]?
**A.** The max response was 18%.

**Q.** What about the max response [5, 22] of the same compound?
**A.** Its max response is 27%.

**Q.** Which results are given for `COc1ccc(C(=O)c2ccccc2O)c(O)c1`?
**A.** activity change, negative = inhibition ([5]; at 25.7 µM (top of the series)): -7.39% (inactive); activity change, negative = inhibition ([5]; at 57.5 µM (top of the series)): 4.5% (inactive); max response [5, 21]: -10.6% and 8.18%; max response [5, 22]: -18.3% and 15.8%

**Q.** Which results are given for `COc1cc(NS(=O)(=O)c2ccc(N)cc2)ncn1`?
**A.** activity change, negative = inhibition ([5]; at 25.7 µM (top of the series)): 1.08% (inactive); activity change, negative = inhibition ([5]; at 57.5 µM (top of the series)): 3.4% (inactive); max response [5, 21]: 0.606% and 6.05%; max response [5, 22]: 1.51% and 9.04%

**Q.** What does the source list for `CNCCc1ccccn1`?
**A.** activity change, negative = inhibition ([5]; at 25.7 µM (top of the series)): -0.261% (inactive); activity change, negative = inhibition ([5]; at 57.5 µM (top of the series)): 1.62% (inactive); max response [5, 21]: 0.592% and 17.8%; max response [5, 22]: 1.76% and 22.8%

**Q.** With `CCOc1ccc(NC(C)=O)cc1` as the compound, how does the outcome [6] read?
**A.** The outcome was “inactive”.

**Q.** And the outcome [7]?
**A.** Its outcome is “inactive”.

**Q.** What about the outcome [8] of the same compound?
**A.** Its outcome is “inactive”.

**Q.** And the outcome [9]?
**A.** Its outcome is “inactive”.

**Q.** And the outcome [10]?
**A.** Its outcome is “inactive”.

**Q.** What about the outcome [11] of the same compound?
**A.** The outcome was “inactive”.

**Q.** What about the outcome [12] of the same compound?
**A.** The outcome was “inactive”.

**Q.** And the outcome [13]?
**A.** The outcome was “inactive”.

**Q.** What about the Potency [1] of the same compound?
**A.** The Potency was “inactive”.

**Q.** And the Potency [2]?
**A.** The Potency was “inactive”.

**Q.** And the outcome [14]?
**A.** Its outcome is “inactive”.

**Q.** And the Potency [3]?
**A.** Its Potency is “inactive”.

**Q.** What about the outcome [15] of the same compound?
**A.** Its outcome is “inactive”.

**Q.** What about the outcome [16] of the same compound?
**A.** The outcome was “inactive”.

**Q.** What about the Potency [4] of the same compound?
**A.** The Potency was “inactive”.

**Q.** And the activity change, negative = inhibition ([5]; at 25.7 µM (top of the series))?
**A.** Its activity change, negative = inhibition is -1.03% (inactive).

**Q.** And the max response [5, 21]?
**A.** The max response was 1.01%.

**Q.** What about the max response [5, 22] of the same compound?
**A.** The max response was -4.32%.

**Q.** What does the source list for `O=C(CCCN1CC=C(n2c(=O)[nH]c3ccccc32)CC1)c1ccc(F)cc1`?
**A.** activity change, negative = inhibition ([5]; at 25.7 µM (top of the series)): 1.32% (inactive); activity change, negative = inhibition ([5]; at 57.5 µM (top of the series)): 14.6% (inactive); max response [5, 21]: -13.4% and 7.49%; max response [5, 22]: -9.23% and 27.6%

**Q.** Which activity change, negative = inhibition ([5]; at 25.7 µM (top of the series)) does the source give for `O=C(O)CCC(=O)Nc1ccc(S(=O)(=O)Nc2nccs2)cc1` here?
**A.** The activity change, negative = inhibition was 0.767% (inactive).

**Q.** What about the activity change, negative = inhibition ([5]; at 57.5 µM (top of the series)) of the same compound?
**A.** The activity change, negative = inhibition was 7.18% (inactive).

**Q.** And the max response [5, 21]?
**A.** Its max response is 5.61% and 16.3%.

**Q.** What about the max response [5, 22] of the same compound?
**A.** The max response was 3.26% and 28.6%.

**Q.** With `NC(N)=NCc1cccc(I)c1` as the compound, how does the outcome [17] read?
**A.** The outcome was “inactive”.

**Q.** And the outcome [18]?
**A.** Its outcome is “inactive”.

**Q.** And the activity change, negative = inhibition ([5]; at 57.5 µM (top of the series))?
**A.** The activity change, negative = inhibition was 3.74% (inactive).

**Q.** And the max response [5, 21]?
**A.** The max response was -19.1%.

**Q.** What about the max response [5, 22] of the same compound?
**A.** Its max response is -12.1%.

**Q.** What about the Potency [19] of the same compound?
**A.** Its Potency is “inactive”.

**Q.** What about the outcome [20] of the same compound?
**A.** The outcome was “inactive”.
